# “And” between values parts separate entries of the source, which are not always exact repeats. Identical values can stand only once. Records with an inconclusive call do not appear. Where a call stands in place of a potency, no number is given. Some structures have more than one record in an assay (separate samples or runs), and their calls can disagree. The source made the active and inactive calls. Calls come from the whole dose curve; as a rule, active = well fitted curve in the direction sought with a large enough effect in the repeat runs; inconclusive = weak or mixed curves; inactive = no such curve, though single readings can be large; an effect the other way counts as inactive or inconclusive.
# Columns and labels:
# [1] = A CellTox Green Cytotoxicity Assay to monitor cytotoxicity in HEK293 cells - 40 hour (AID 1224871); note: nearly all actives have a fitted effect of over 45% in size
# How it was run: (§1)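 Cells (HEK293, 600/well) and dye reagent are dispensed together. After 5 h at 37 C, 23 nL compound is pinned in. Plates stay at 37 C for 40 h with fluorescence read at 0h, 8h, 16h, 24h, 32h and 40h.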
# [2] = qHTS RealTime-Glo MT Cell Viability Assay in HEK293 cells - 16 hour (AID 1224872); note: nearly all actives have a fitted effect of over 50% in size
# How it was run: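 Homogeneous bioluminescent viability format in HEK293 cells (600 cells/well). Following 5 h at 37 C/5% CO2, 23 nL compound was pintooled; the signal was measured repeatedly during 40 h incubation.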
# [3] = qHTS RealTime-Glo MT Cell Viability Assay in HepG2 cells - 8 hour (AID 1224873); note: nearly all actives have a fitted effect of over 55% in size
# How it was run: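 HepG2 cells (600/well) mixed with RealTime-Glo MT reagent, settled 5 h at 37 C/5% CO2 before compound addition. Nonlytic NanoLuc luminescence from viable-cell prosubstrate reduction read repeatedly during 40 h treatment at 37 C.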
# [4] = qHTS RealTime-Glo MT Cell Viability Assay in HEK293 cells - 40 hour (AID 1224874); details: RealTime-Glo luminescence; max response: stronger effect = lower value; note: nearly all actives have a fitted effect of over 50% in size
# How it was run: (§2)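 Real-time viability in HEK293: signal arises when living cells convert a prosubstrate for NanoLuc in the medium, so luminescence tracks viable cell number. Compound (23 nL, DMSO) added 5 h post-seeding; kinetic reads at 0–40 h, 37 C.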
# [5] = qHTS RealTime-Glo MT Cell Viability Assay in HepG2 cells - 32 hour (AID 1224877); note: nearly all actives have a fitted effect of over 55% in size
# How it was run: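 Cell number in HepG2 cultures estimated from NanoLuc luminescence generated by metabolic reduction of a prosubstrate by living cells. The homogeneous, nonlytic format allowed repeated reads at 0, 8, 16, 24, 32 and 40 h of compound exposure.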
# [6] = A CellTox Green Cytotoxicity Assay to monitor cytotoxicity in HEK293 cells - 24 hour (AID 1224875); note: nearly all actives have a fitted effect of over 45% in size
# How it was run: as §1
# [7] = A CellTox Green Cytotoxicity Assay to monitor cytotoxicity in HepG2 cells - 16 hour (AID 1224876); note: nearly all actives have a fitted effect of over 45% in size
# How it was run: (§3)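 Cells and non-lytic dye reagent are dispensed together (600 HepG2 cells/well) and incubated 5 h before DMSO compound transfer. Kinetic fluorescence is then recorded in the same wells during 40 h at 37 C.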
# [8] = A CellTox Green Cytotoxicity Assay to monitor cytotoxicity in HepG2 cells - 24 hour (AID 1224878); note: nearly all actives have a fitted effect of over 45% in size
# How it was run: as §3
# [9] = A CellTox Green Cytotoxicity Assay to monitor cytotoxicity in HepG2 cells - 40 hour (AID 1224879); note: nearly all actives have a fitted effect of over 40% in size
# How it was run: as §3
# [10] = qHTS RealTime-Glo MT Cell Viability Assay in HEK293 cells - 0 hour (AID 1224880); note: nearly all actives have a fitted effect of over 45% in size
# How it was run: as §2
# Potency is the fitted concentration of half-maximal effect.
SMILES,Potency [1],Potency [2],Potency [3],max response [4],Potency [5],Potency [4],Potency [6],Potency [7],Potency [8],Potency [9],Potency [10]
CCCC(C)c1ccccc1O (centres undefined),49 µM (active),inactive,inactive,-11.1% (inactive),inactive,–,–,–,–,–,–
CCCCCCCCCCn1cc[n+](CCCCCCCCCC)c1C,19.5 µM (active),6.93 µM (active),–,–,19.5 µM (active),0.979 µM (active),17.4 µM (active),21.9 µM (active),17.4 µM (active),15.5 µM (active),inactive
O=C(Oc1ccccc1)c1ccccc1C(=O)Oc1ccccc1,inactive,inactive,–,-2.84% (inactive),inactive,–,inactive,inactive,inactive,inactive,inactive
CCC(C)Nc1ccc(NC(C)CC)cc1 (centres undefined),12.5 µM (active),4.45 µM (active),–,–,17.7 µM (active),3.97 µM (active),17.7 µM (active),35.3 µM (active),22.3 µM (active),17.7 µM (active),19.9 µM (active)
Cc1cc(N)c(S(=O)(=O)O)cc1Cl,inactive,inactive,–,1.42% (inactive),inactive,–,inactive,inactive,inactive,inactive,inactive
CCCCN(CCCC)C(=O)N(CCCC)CCCC,inactive,inactive,–,-2.17% (inactive),inactive,–,inactive,inactive,inactive,inactive,–
O=C(NO)C1(NS(=O)(=O)c2ccc(Oc3ccc(F)cc3)cc2)CCOCC1,inactive,inactive,inactive,–,inactive,–,inactive,inactive,inactive,–,–
CCOC(=O)/C=C(C)/C=C/C=C(C)/C=C/c1c(C)cc(OC)c(C)c1C,inactive,inactive,inactive,–,inactive,–,inactive,inactive,inactive,inactive,inactive
O=C(Nc1ccc(Oc2ccc(Cl)cc2)c(Cl)c1)c1cc(I)cc(I)c1O,inactive,inactive,–,2.12% (inactive),inactive,–,inactive,inactive,inactive,inactive,inactive
C[n+]1ccn(Cc2ccccc2)c1,inactive,inactive,inactive,–,inactive,–,inactive,inactive,inactive,inactive,inactive
O=c1[nH]cnc2nc[nH]c12,inactive,inactive,–,3.71% (inactive),inactive,–,inactive,inactive,inactive,inactive,–
C[C@H]1[C@H]2CC[C@H]3[C@@H]4CC=C5C[C@@H](N(C)C)CC[C@]5(C)[C@H]4CC[C@]23CN1C,inactive,inactive,inactive,–,inactive,–,inactive,–,–,inactive,inactive
CCCCC(CC)COP(=O)(O)OCC(CC)CCCC (centres undefined),43.6 µM (active),inactive,inactive,–,inactive,–,43.6 µM (active),inactive,49.1 µM (active) and inactive,54.9 µM (active),inactive
CCCCCCCCCCCC(=O)NCCCN(C)C,49 µM (active),49 µM (active),–,–,38.9 µM (active),34.7 µM (active),54.9 µM (active),43.6 µM (active),34.7 µM (active),30.9 µM (active),–
CC(C)(C)CC(C)(C)c1ccc(O)c(Cc2ccc(Cl)cc2Cl)c1,23.9 µM (active),21.3 µM (active),–,–,–,23.9 µM (active),26.8 µM (active),–,–,–,–
O=c1[nH]sc2ccccc12,54.9 µM (active),38.9 µM (active),34.7 µM (active),–,21.9 µM (active),30.9 µM (active),–,34.7 µM (active),38.9 µM (active),21.9 µM (active),inactive
O=C1c2ccccc2Cc2ccccc21,inactive,inactive,inactive,–,inactive,–,inactive,inactive,inactive,–,inactive
Clc1ccccc1C(c1ccccc1)(c1ccccc1)n1ccnc1,43.6 µM (active) and inactive,27.5 µM (active),27.5 µM (active) and inactive,–,24.5 µM (active) and inactive,19.5 µM (active) and 6.74 µM (active),–,38.9 µM (active) and inactive,21.9 µM (active) and inactive,–,inactive
Nc1ccccc1O,inactive,inactive,inactive,–,inactive,–,inactive,inactive,inactive,inactive,inactive
COC(=O)C1=C(C)NC(C)=C(C(=O)OCC(C)C)C1c1ccccc1[N+](=O)[O-] (centres undefined),49 µM (active) and inactive,38.9 µM (active),–,–,49 µM (active),19.5 µM (active) and 23.9 µM (active),inactive,inactive,inactive,inactive,21.3 µM (active)
Clc1ccc2n[nH]nc2c1,inactive,inactive,–,4.16% (inactive),inactive,–,inactive,inactive,inactive,inactive,inactive
OC1(c2ccc(Cl)c(C(F)(F)F)c2)CCN(CCCC(c2ccc(F)cc2)c2ccc(F)cc2)CC1,21.3 µM (active),9.52 µM (active),–,–,8.49 µM (active),9.52 µM (active),23.9 µM (active),10.7 µM (active),9.52 µM (active),6.74 µM (active),inactive
O=C(OCC1CO1)C1CCCCC1C(=O)OCC1CO1 (centres undefined),inactive,inactive,inactive,–,inactive,–,inactive,inactive,inactive,inactive,inactive
CNc1ccc(O)cc1,9.75 µM (active),13.8 µM (active),48.9 µM (active),–,–,12.3 µM (active),–,–,–,48.9 µM (active),17.3 µM (active)

SMILES,Potency [1],Potency [2],Potency [3],max response [4],Potency [5],Potency [4],Potency [6],Potency [7],Potency [8],Potency [9],Potency [10]
CCCCCCCC[P+](CCCCCCCC)(CCCCCCCC)CCCCCCCC,6.87 µM (active),4.87 µM (active),–,–,12.2 µM (active),0.194 µM (active),4.87 µM (active),12.2 µM (active),9.71 µM (active),–,–
Oc1ccc2cc(SSc3ccc4cc(O)ccc4c3)ccc2c1,49 µM (active) and 24.5 µM (active),49 µM (active),inactive,–,inactive,55 µM (active),–,inactive,inactive,inactive and 21.9 µM (active),inactive
C=C(C)C(=O)OCC[N+](C)(C)C,inactive,inactive,inactive,-0.113% (inactive),inactive,–,–,inactive,inactive,inactive,inactive
Cc1cc(O)c(C(C)(C)C)cc1C(C)(C)C,24.5 µM (active),19.5 µM (active),38.9 µM (active),–,43.6 µM (active),–,24.5 µM (active),21.9 µM (active),21.9 µM (active),24.5 µM (active),inactive
CCC(CN)=C(c1ccccc1)c1ccccc1,inactive,inactive,–,-19.1% (inactive),inactive,–,inactive,inactive,inactive,–,–
CCCCCCCCn1sc(Cl)c(Cl)c1=O,1.95 µM (active),3.47 µM (active),–,–,5.49 µM (active),3.47 µM (active),1.1 µM (active),7.76 µM (active),11 µM (active),9.77 µM (active),inactive
CCCCCCCCCCCCc1ccc(O)cc1,49 µM (active),38.9 µM (active),–,–,49 µM (active),38.9 µM (active),49 µM (active),15.5 µM (active),13.8 µM (active),19.5 µM (active),inactive
C=CC(=O)OCCn1c(=O)n(CCOC(=O)C=C)c(=O)n(CCOC(=O)C=C)c1=O,21.9 µM (active),11 µM (active),–,–,24.5 µM (active),11 µM (active),49 µM (active),49 µM (active),49 µM (active),21.9 µM (active),–
CCCCCCCCCOC(=O)c1ccc(O)cc1,38.3 µM (active),43 µM (active),–,–,inactive,38.3 µM (active),38.3 µM (active),48.3 µM (active),48.3 µM (active),48.3 µM (active),inactive
O=c1cccccc1O,inactive,inactive,inactive,–,inactive,–,inactive,inactive,inactive,inactive,inactive
N=C1C=CC(=C(c2ccc(N)cc2)c2ccc(N)cc2)C=C1,inactive,3.09 µM (active),–,–,24.5 µM (active),1.95 µM (active),inactive,inactive,inactive,inactive,inactive
CC(C)CCCCCCCCCCCCCCC(=O)O,inactive,inactive,–,–,inactive,–,inactive,inactive,inactive,inactive,inactive
CC(C)(C)C(=O)OCOC(=O)[C@@H]1N2C(=O)[C@@H](NC(=O)[C@H](N)c3ccccc3)[C@H]2SC1(C)C,inactive,inactive,–,5.37% (inactive),inactive,–,inactive,inactive,inactive,–,inactive
O=S1(=O)CC(Cl)(Cl)C(Cl)(Cl)C1,1.95 µM (active),4.9 µM (active),–,–,6.16 µM (active),–,–,11 µM (active),9.77 µM (active),6.92 µM (active),inactive
CCN(CCC#N)c1ccc(N=Nc2c(Cl)cc([N+](=O)[O-])cc2Cl)cc1,inactive,inactive,–,-15.8% (inactive),–,–,inactive,inactive,inactive,inactive,–
Cc1ccc(-n2nc(C(C)(C)C)cc2NC(=O)Nc2ccc(OCCN3CCOCC3)c3ccccc23)cc1,inactive,–,inactive,–,inactive,–,inactive,inactive,inactive,inactive,inactive
Nc1c2ccccc2nc2ccccc12,24.2 µM (active),19.2 µM (active),–,–,24.2 µM (active) and 10.7 µM (active),4.83 µM (active) and 2.39 µM (active),–,inactive and 13.4 µM (active),10.7 µM (active),10.8 µM (active) and 10.7 µM (active),–
CC1=C(/C=C/C(C)=C/C=C/C(C)=C/C=O)C(C)(C)CCC1,38.7 µM (active),19.4 µM (active),–,–,–,19.4 µM (active),38.7 µM (active),–,54.6 µM (active),48.7 µM (active),inactive
COc1ccc(CN2CCN(C(c3ccc(F)cc3)c3ccc(F)cc3)CC2)c(OC)c1OC,4.77 µM (active),9.52 µM (active),–,–,–,16.9 µM (active),inactive,inactive,inactive,–,inactive
Clc1ccc(C(Cn2ccnc2)OCc2ccc(Sc3ccccc3)cc2)c(Cl)c1 (centres undefined),inactive,inactive,–,-2.43% (inactive),inactive,–,inactive,inactive,inactive,–,inactive
CC[C@@]1(O)C(=O)OCc2c1cc1n(c2=O)Cc2c-1nc1ccccc1c2/C=N/OC(C)(C)C,inactive,–,inactive,–,–,0.0239 µM (active),inactive,3.38 µM (active),0.848 µM (active),–,inactive
O=C(NOCC1CC1)c1ccc(F)c(F)c1Nc1ccc(I)cc1Cl,inactive,–,inactive,–,–,23.9 µM (active),inactive,inactive,0.0425 µM (active),0.107 µM (active),16.9 µM (active)
CCN(Cc1cccnc1)C(=O)c1cccc(Cl)c1[C@]1(C)C(=O)N(Cc2ccc(OC)cc2OC)c2ccc(Cl)cc21,inactive,22.9 µM (active),–,–,–,20.4 µM (active),inactive,inactive,inactive,inactive,inactive

# Source: PubChem BioAssay (Tox21)
